A selection: hits, their analogues and other compounds. The true share with any hit is near 19%.
HT1080 IDH1KD tx = toxicity to HT-1080 IDH1 knockdown cells (counter line). HT-1080 IDH1 knockdown viability, ATP luminescence, 48 h. Potency, µM (doses to about 46.1 µM), without a hit: at the top dose activity, negative = toxicity, actives largely listed as cytotoxic. 2% of 360,000 active;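 note: potency is the fitted concentration of half-maximal effect; 0% = DMSO wells and -100% = cell-free medium wells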
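After a 2 h attachment period, IDH1KD HT-1080 cells took pin-transferred compound for 48 h at 37 °C; ATP-based luminescence after 10 min room-temperature reagent incubation reported viability.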
IL1B secr inh = inflammasome signaling inhibition, IL-1 beta readout. 4.7% of 360,000 active. activity change, % at 57.5 µM. THP-1 LPS/ATP IL-1B secretion, AlphaLISA, 16 h; active compounds read low; in the data active = activity change below about -50%; inconclusive = mostly about -30% to -49%
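THP-1 cells pretreated 1 hr with compounds (up to 57.5 uM final), then stimulated with LPS (250 ng/mL final) plus ATP (1.25 mM final); secreted IL-1B measured by AlphaLISA after 16 hr, decreased signal indicating inhibition.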
TDP1 cell noCPT = qHTS for Inhibitors of human tyrosyl-DNA phosphodiesterase 1 (TDP1): qHTS in cells in absence of CPT. DT40 Tdp1-/- hTDP1 cells, no CPT, ATP luminescence, 48 h. Potency, µM (top dose mostly 46.2 µM), without a hit: at the top dose activity change, negative = growth inhibition, usual class: inhibitors. 15% of 420,000 active; note: potency is the fitted concentration of half-maximal effect; nearly all actives have a fitted effect of over 55% in size
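Growth kinetics read by CellTiter-Glo luminescence after ≥48 hr at 37 °C. Cells: DT40 Tdp1-/- stably carrying human TDP1, 400 per well, compound exposure in the absence of CPT (DMSO vehicle).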
TDP1 cell CPT = growth inhibition of DT40 Tdp1-/-;hTDP1 cells with camptothecin (screen for TDP1 inhibitors); chicken DT40 Tdp1-/-;hTDP1 cells + 20 nM CPT, ATP luminescence, 48 h; Potency, µM (highest dose often 46.2 µM), without a hit: at the top dose activity change, negative = growth inhibition, hits mostly inhibitors; 12% of 420,000 active; AID 686979; note: potency is the fitted concentration of half-maximal effect; nearly all actives have a fitted effect of over 55% in size
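Chicken DT40 Tdp1-/- cells complemented with human TDP1, 400 cells/well, exposed to compounds plus 20 nM camptothecin for at least 48 h at 37 C; viability read as ATP content by CellTiter-Glo luminescence.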
HT1080NT lethal = kills 2HG-producing HT-1080-NT fibrosarcoma cells | HT-1080-NT fibrosarcoma viability, CellTiter-Glo ATP luminescence, 48 h | 1.6% of 360,000 active | Potency, µM (series often up to 46.1 µM), for the others: at the top dose activity, negative = less viability, most hits filed as cytotoxic;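 note: NT is the 2HG producing partner of a matched IDH1 knockdown line; potency is the fitted concentration of half-maximal effect; 0% = DMSO-treated cells and -100% = media-only wells without cells; nearly all actives have a fitted effect of over 55% in size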
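Luminescent CellTiter-Glo readout after 48 hours of compound exposure at 37 degrees C defined viability of HT-1080-NT cells. Activity was normalized to DMSO wells and cell-free media wells; concentration-response curves were fitted and assigned curve classes.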
Active calls of the source: *; ? = inconclusive; . = no result given; ! = not active in a repeat; [ ] = remark or other dose. Unless noted, calls come from the whole dose curve; as a rule, active = well fitted curve in the direction sought with a large enough effect; inconclusive = small, poorly fitted or top-dose-only effect, or another doubt; inactive = no such curve, though single readings can be large; an effect the other way counts as inactive or inconclusive. Unless noted, % is set by controls: 0 for no effect and ±100 for the full control effect.

SMILES	HT1080 IDH1KD tx	IL1B secr inh	TDP1 cell noCPT	TDP1 cell CPT	HT1080NT lethal
Cc1cccc2sc(NC(=O)CCNS(=O)(=O)c3cccs3)nc12	-11%	?	26µM*	18µM*	-14%
COc1ccc2c(=O)c3c(=O)n(-c4ccccc4)c(-c4ccco4)nc3oc2c1	14%	-19	?	-20%	22%
Cc1occc1C(=O)N/N=C/C1=C(N2CCOCC2)C(=C\c2ccc(Cl)cc2)/CC1	11%	3	0.92µM*	?	0%
O=C1C2=C(Nc3ccccc3SC2c2ccccc2C(F)(F)F)c2ccccc21 (centres undefined)	.	.	3.3µM*	5.8µM*	.
CCCCCCCCN1C(=O)[C@H](CC(=O)NCC23CC4CC(CC(C4)C2)C3)C[C@@]2(C(=O)OCC)CCCC=C12	3%	4	18µM*	?	12%
CC[C@H](C)[C@H](NC(=O)c1ccccc1)C(=O)Nc1ccc(S(=O)(=O)Nc2cc(C)nc(C)n2)cc1	0%	-2	-24%	-5%	4%
CC(C)CCNC(=O)COC(=O)c1cc(Br)c(Br)s1	-1%	8	8%	2%	-11%
COc1cc(/C=C/C(=O)O)ccc1O	5%	-18	-2%	10%	-1%
CCOC(=O)c1c(N)sc(C(=O)Nc2ccccc2)c1C	-9%	-21	18µM*	?	-7%
CCOC(=O)c1ccc(-n2c(CN3CCC(O)CC3)nc3ccc([N+](=O)[O-])cc3c2=O)cc1	13%	0	?	21µM*	8%
Cc1c(C(=O)NCCN(C)C)sc2nc3n(c(=O)c12)CCC3	.	.	-1%	0%	.
N#Cc1c(-c2ccc(F)cc2)cc(-c2cccnc2)nc1N	9%	-4	-1%	-1%	15%
Cc1[nH]c2ccccc2c1C(=O)CSc1nnc(C2CC2)o1	14%	-20	?	0%	21%
Cc1ccc(C)c(N2CCN(c3cnn(-c4nc5ccccc5s4)c(=O)c3Cl)CC2)c1	8%	-5	9.2µM*	9.2µM*	7%
Cc1cc(O)c(Oc2cc(C)cc(O)c2O)c(O)c1	?	12	5.2µM*	4.6µM*	?
COc1cc(NC(=O)C2CCC(CNc3c(N4CCC(C)CC4)c(=O)c3=O)CC2)cc(OC)c1 (centres undefined)	13%	-62*!	-7%	?	7%
Cc1ccc(CSc2nnc(-c3cccc(S(=O)(=O)N4CCOCC4)c3)n2C2CCCC2)cc1	?	-55*	12µM*	15µM*	-27%
CCCCNc1c(-c2ccc(SC(C)CC)cc2)nc2cnccn12 (centres undefined)	?	-72*	8.2µM*	9.2µM*	?
O=Nc1c(O)n(Cc2cccc(Cl)c2)c2ccccc12	18µM*	-68*	-28%	1%	15µM*
COc1cc(OC)c(NC(=O)c2oc3ccc4c(c3c2C)C(=O)CC(C)(C)O4)cc1Cl	.	.	-6%	0%	.
O=C(NCC1CCCO1)c1onc(CSc2ccccc2F)c1C(=O)O (centres undefined)	9%	11	-5%	-1%	-2%
CCCc1cc(=O)[nH]c2nnc(SCCC(C)C)n12	.	.	2%	-3%	.
C/C(=N\NC(=O)c1ccc2c(c1)OCO2)c1ccc(NC(=O)CCCC(=O)O)cc1	-13%	0	5%	-1%	-4%
O=C(Nc1ccc(Cl)cn1)C1CCN(c2ncnc3c2nc2n3CCCCC2)CC1	?	-91*	16µM*	?	?
CCCOc1ccc(C(=O)NCCO)cc1	-3%	0	-15%	-9%	9%
SMILES	HT1080 IDH1KD tx	IL1B secr inh	TDP1 cell noCPT	TDP1 cell CPT	HT1080NT lethal
CC(=O)Nc1ccc(Oc2ccccc2)cc1	-3%	20	2%	2%	0%
CCOCCCn1c(=N)c(C(=O)NCc2ccc3c(c2)OCO3)cc2c(=O)n3cccc(C)c3nc21	?	-60*	?	?	3%[9.24 µM]
N#CC(C#N)=C1C(=O)N(CCN2CCOCC2)c2ccccc21	-11%	.	?	29µM*	2%
Cc1ccc(S(=O)(=O)N2CCCC2)cc1S(=O)(=O)N1CCCC1	-12%	-4	-20%	-9%	-9%
COc1ccc(-c2cc(C(=O)NCc3cn(C)nc3C)c3ccccc3n2)cc1OC	7%	-4	?	15µM*	-4%
CCOC(=O)c1ccccc1NC(=O)N(Cc1ccc(C)cc1)Cc1cccn1-c1nnc(N2CCCC2=O)s1	.	.	18µM*	23µM*	.
CCOc1ccc(C(c2c(O)cc(C)n(CCOC)c2=O)N2CCN(c3ccccc3F)CC2)cc1 (centres undefined)	.	.	-30%	-18%	.
O=C(CCc1ccncc1)NC1CCCc2c1cnn2-c1cc(F)cc(F)c1 (centres undefined)	18%	13	?	1%	-11%
CN(CCc1ccccc1)C(=O)c1ccc(NC(=O)Cc2cccc(NC(=O)C3CCN(C(=O)c4ccccc4)CC3)c2)cc1	-15%	-9	?	?	-15%
O=C(O)C1CCCCC1C(=O)Nc1ccc(S(=O)(=O)N2CCCCCC2)cc1 (centres undefined)	-16%	-6	-16%	-19%	-3%
BrC(=C\c1ccccc1)/C=N/N1CCN(c2ccccc2)CC1	?	-81*	7.3µM*	1.2µM*	?
CCCCCNCc1ccc(Br)cc1	-25%	?	-24%	-19%	-15%
COc1ccc2cc3cc(C(=O)NCCN4CCN(c5ccccc5F)CC4)oc3nc2c1	4%	-18	16µM*	?	10%
COc1ccc(N2C(=O)c3ccccc3NC(=O)C2C(=O)Nc2ccc(N3CCOCC3)cc2)cc1 (centres undefined)	-2%	-20	?	?	-3%
Nc1cccc(C2=Nc3cccc4cccc(c34)N2)c1	-6%	-9	?	?	-9%
Cc1ccc(C(=O)NCCc2csc(-c3cccnc3)n2)cc1	13%	0	?	?	-4%
CC(C)CC(N)c1csc(NC(=O)Nc2ccccc2C(C)C)n1 (centres undefined)	?	?	15µM*	?	?
COC(=O)c1sc(NC(=O)c2cc3c(s2)CCCC3)nc1C	6%	-52*	21µM*	-16%	-8%
COc1cc(C(=O)NNC(=S)Nc2ccc(S(N)(=O)=O)cc2)cc(OC)c1OC	?	-8	-5%	3%	?
CC(C)(C)C(=O)Nc1nnc(SCC(=O)NC2CC2)s1	19%	1	-8%	35%	24%
COc1cc(C(=O)NC2CCCc3ccccc32)cc(OC)c1OC (centres undefined)	-18%	-10	-27%	-6%	0%

Screening results: PubChem BioAssay, National Center for Advancing Translational Sciences (NCATS)
